Only some compounds are listed: those with a hit (about 7.5% of all), similar ones and a draw of the others.
FLuc counter – qHTS profiling assay for firefly luciferase inhibitor/activator using purifed enzyme and Km concentrations of substrates (counterscreen for miR-21 project); hit rate 6.9% among 360,000; purified FLuc, Km substrates, luminescence inhibition; Potency, µM (series often up to 57.5 µM), inactives show at the highest dose activity change, negative = inhibition, most hits filed as inhibitors; AID 588342, 2011; Luciferin 4-monooxygenase (Photinus pyralis), P08659;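 note: plate controls were vehicle for no effect and reference inhibitor for full effect; nearly all actives have a fitted effect of over 55% in size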
Target sequence (P08659 whole entry, looked up): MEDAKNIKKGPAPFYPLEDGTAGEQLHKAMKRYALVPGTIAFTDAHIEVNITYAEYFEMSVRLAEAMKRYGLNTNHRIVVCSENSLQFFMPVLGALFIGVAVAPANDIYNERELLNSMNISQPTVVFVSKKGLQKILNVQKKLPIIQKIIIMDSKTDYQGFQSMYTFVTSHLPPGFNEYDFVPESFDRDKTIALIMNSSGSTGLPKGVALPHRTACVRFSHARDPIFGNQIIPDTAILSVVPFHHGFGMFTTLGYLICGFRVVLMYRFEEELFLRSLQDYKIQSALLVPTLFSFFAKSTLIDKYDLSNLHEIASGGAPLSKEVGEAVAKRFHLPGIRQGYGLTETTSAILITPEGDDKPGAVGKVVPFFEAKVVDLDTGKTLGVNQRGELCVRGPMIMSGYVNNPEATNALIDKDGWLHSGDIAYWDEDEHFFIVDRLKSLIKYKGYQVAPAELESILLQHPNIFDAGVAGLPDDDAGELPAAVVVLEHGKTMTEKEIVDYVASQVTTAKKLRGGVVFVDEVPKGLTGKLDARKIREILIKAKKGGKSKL
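Purified P. pyralis luciferase, 10 nM final, with Km-level 10 uM D-luciferin and 10 uM ATP in 50 mM Tris acetate pH 7.5, 10 mM Mg acetate, 0.01% Tween-20, 0.05% BSA; 6-point qHTS titration about 60 µM downward; luminescence read.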
Luc counter – Counterscreen for Luciferase (Kinase-Glo TM) Inhibition; Kinase-Glo luciferase, ATP luminescence, 8 min; hit rate 0.28% among 200,000; Luciferin 4-monooxygenase (Photuris pensylvanica), Q27757; Potency, µM (doses to about 38.3 µM), without a hit: at the highest dose activity change, negative = inhibition, hits mostly inhibitors; note: % is set by controls: 0 for no effect and ±100 for the full control effect; nearly all actives have a fitted effect of over 60% in size
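Recombinant Kinase-Glo luciferase, 10 uM ATP (linear range), luciferin; imidazole pH 7.2 / KCl / MgCl2 / Tween / BSA buffer; 8 min RT; luminescence.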
Rab9 promoter act – qHTS Assay for Rab9 Promoter Activators; Huh7 Rab9 promoter-luciferase reporter, luminescence, 24 h; Potency, µM (titrated, usually from 9.22 µM), for the others: at the top dose activation, negative = inhibition, most hits filed as activators; hit rate 2.8% among 320,000; AID 485297, 2010; note: % of control where 0% means no effect; nearly all actives have a fitted effect of over 60% in size
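Using Huh7 cells stably transfected with Rab9 promoter–luciferase, compounds were incubated 24 h at 37 °C, 5% CO2; luciferase luminescence was read 10 min after reagent addition.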
ELG1 genotoxic – qHTS screen for small molecules that induce genotoxicity in human embryonic kidney (HEK293T) cells expressing luciferase-tagged ELG1. Potency, µM (top dose mostly 46 µM), for inactives: top-dose activity change, positive = activation, usual class: activators. HEK293T ELG1-luciferase reporter, luminescence, 16 h. hit rate 1.3% among 330,000; note: % of control where 0% means no effect; nearly all actives have a fitted effect of over 60% in size
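HEK293T cells expressing luciferase-tagged ELG1 were exposed to compound or DMSO vehicle for 16 hr at 37 °C and 5% CO2. Luciferase activity was then measured with ONE-Glo after 30 min at room temperature.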
NPC1 prom act – qHTS Assay for NPC1 Promoter Activators; Huh7 NPC1 promoter luciferase reporter, 24 h; hit rate 2.4% among 320,000; Potency, µM (highest dose often 9.22 µM), inactives show at the highest dose activation, usual class: activators; note: % of control where 0% means no effect; nearly all actives have a fitted effect of over 60% in size
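Luminescence read-out of NPC1 promoter-driven luciferase in stably transfected Huh7 cells; compounds delivered in DMSO and left 24 h at 37C, 5% CO2, qHTS titration format.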
SMN2 splice enh – qHTS Assay for Enhancers of SMN2 Splice Variant Expression. HEK293 SMN2-luciferase splicing reporter, luminescence, 30-36 h. Potency, µM (top dose mostly 46.1 µM), for the others: at the highest dose activity change, positive = activation, actives largely listed as activators. hit rate 2.8% among 210,000. AID 1458, 2008; note: % of control where 0% means no effect; nearly all actives have a fitted effect of over 55% in size
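HEK293 cells carry an SMN2 […]–luciferase reporter in which exon 7 inclusion puts luciferase in frame. Cells were plated 10-12 h before compound addition, then incubated 30-36 h at 37C. ONE-Glo luminescence was read; sodium butyrate at 4.5 mM final served as control.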
* marks the source's active call; other numbers are inactive results; [ ] = remark or other dose. Calls come from the whole dose curve; as a rule, active = well fitted curve in the direction sought with a large enough effect; inconclusive = small, poorly fitted or top-dose-only effect, or another doubt; inactive = no such curve, though single readings can be large; an effect the other way counts as inactive or inconclusive. Potency is the fitted concentration of half-maximal effect.

For Oc1c(Br)cc(/C=N/Nc2nncc3ccccc23)cc1Br the results were FLuc counter 9.5µM*, Rab9 promoter act 29%, ELG1 genotoxic 12% and NPC1 prom act inconclusive.
`COCCn1c(C)cc(C(=O)CSc2nc3ccccc3o2)c1C` gave FLuc counter 1.3µM*, Luc counter -3%, Rab9 promoter act 0.35µM*, ELG1 genotoxic inconclusive, NPC1 prom act 0.63µM* and SMN2 splice enh 7.9µM*.
Screening Cc1ccc(Nc2nc(N)c([N+](=O)[O-])c(NCc3ccco3)n2)cc1C returned FLuc counter 24µM*, Luc counter -3%, Rab9 promoter act 26%, ELG1 genotoxic 9%, NPC1 prom act inconclusive and SMN2 splice enh inconclusive.
Screening CC(C)NS(=O)(=O)c1ccc(OCC(=O)N(C)Cc2ccccc2)cc1 returned FLuc counter 1%, Luc counter -1%, Rab9 promoter act 0%, ELG1 genotoxic 3%, NPC1 prom act -1% and SMN2 splice enh -10%.
Screening O=C(O)c1cc(-c2c[nH]c3ccccc23)nc2cc3ccccc3cc12 returned FLuc counter 0.67µM*, Rab9 promoter act 25%, ELG1 genotoxic 17% and NPC1 prom act 27%.
For Cc1ccsc1C(=O)Nc1nccs1 the results were FLuc counter inconclusive, Rab9 promoter act inconclusive, ELG1 genotoxic 25% and NPC1 prom act inconclusive.
COc1ccc(C(=O)NCc2ccc3c(c2)CCN3C(C)=O)c(OC)c1 was read as FLuc counter -7%.
`O=C(Nc1c(Cl)cccc1Cl)c1cc(-c2ccc3c(c2)OCO3)on1` gave FLuc counter -22% and SMN2 splice enh 15%.
For CCCCCCCc1cc2c(cn1)C(=O)C(C)(OC(C)=O)C(O)=C2Cl (stereo not drawn) the results were Luc counter -3% and SMN2 splice enh 6%.
Cc1ccc(S(=O)(=O)Nc2ccc(NC(=O)/C=C/C(=O)O)cc2)cc1 was read as FLuc counter -2%, Luc counter -1%, Rab9 promoter act -6%, ELG1 genotoxic -1%, NPC1 prom act -3% and SMN2 splice enh 6%.
Screening CCc1ccccc1NC(=O)Cn1ccn(Cc2ccccc2)c(=O)c1=O returned FLuc counter -6%.
For O=C(NC1CCCCC1)C1COc2ccccc2O1 (stereo not drawn) the results were FLuc counter 2%, Rab9 promoter act 3%, ELG1 genotoxic 4% and NPC1 prom act 0%.
`O=C(N[C@@H](Cc1c[nH]c2ccccc12)C(=O)NC1CC1)c1ccccc1Cl` gave FLuc counter inconclusive, Luc counter 0%, Rab9 promoter act inconclusive, ELG1 genotoxic inconclusive, NPC1 prom act inconclusive and SMN2 splice enh 11µM*.
CCOc1cccc(C(=O)Nc2ccc3ccccc3c2)c1 was read as FLuc counter 0.48µM*, Rab9 promoter act 0.56µM*, ELG1 genotoxic 0.46µM* and NPC1 prom act 2.2µM*.
O=C(/C=C/Nc1cccc(C(F)(F)F)c1)c1ccc(Oc2ncccn2)cc1 was read as FLuc counter 12µM*, Luc counter -4%, Rab9 promoter act inconclusive, ELG1 genotoxic 0%, NPC1 prom act inconclusive and SMN2 splice enh -10%.
Cc1ccc(CNC(=O)C2CCN(S(=O)(=O)c3c(C)noc3/C=C/c3ccccc3F)CC2)o1 was read as FLuc counter 1%.
Screening CCc1cc(C(=O)Nc2ccc(C)cc2Br)cs1 returned FLuc counter 5.4µM*, Luc counter -1%, Rab9 promoter act inconclusive, ELG1 genotoxic inconclusive, NPC1 prom act 21% and SMN2 splice enh 16µM*.
`COc1ccccc1C(=O)NCCC(=O)NCC(c1ccccc1)N(C)C` (stereo not drawn) gave FLuc counter 13µM*, Rab9 promoter act -2%, ELG1 genotoxic 6% and NPC1 prom act 2%.
For O=C(N/N=C/c1cccc(Cl)c1)c1c(O)c2c([nH]c1=O)CCCC2 the results were FLuc counter inconclusive, Rab9 promoter act 2.5µM*, ELG1 genotoxic inconclusive and NPC1 prom act 2.8µM*.
For COc1cc2cc(C(=O)Nc3ccc4c(c3)OCCO4)[nH]c2cc1OC the results were FLuc counter 12µM*, Rab9 promoter act 15%, ELG1 genotoxic inconclusive and NPC1 prom act 29%.
C(#CC1CCCC1)c1ccc2c(c1)COc1c3ccccc3nn1-2 was read as FLuc counter 3µM*, Rab9 promoter act 1µM*, ELG1 genotoxic inconclusive and NPC1 prom act 0.89µM*.
CCn1c(-c2ccccc2)csc1=Nc1ccc(O)cc1 was read as FLuc counter 8.5µM*, Luc counter -2%, Rab9 promoter act 2.2µM*, ELG1 genotoxic inconclusive, NPC1 prom act 2.8µM* and SMN2 splice enh inconclusive.
For COc1cccc(/C=N/Nc2cc(-n3nc(C)cc3-c3ccccc3)ncn2)c1O the results were FLuc counter 13%, Luc counter 2%, Rab9 promoter act -44%, ELG1 genotoxic -11%, NPC1 prom act -32% and SMN2 splice enh -107%.
For O=C(O)CCc1ccc(-c2ccc(Br)cc2)o1 the results were FLuc counter 15µM*, Luc counter -1%, Rab9 promoter act 5%, ELG1 genotoxic 4%, NPC1 prom act 11% and SMN2 splice enh 5%.
Fc1ccccc1Cc1cn2cc(-c3ccc(Cl)cc3)nc2s1 was read as FLuc counter 0.3µM* and SMN2 splice enh inconclusive.
Screening Cc1ccc2nc(-c3cccnc3)c(Nc3ccccc3C)n2c1 returned FLuc counter -1%, Luc counter 7%, Rab9 promoter act -10%, ELG1 genotoxic -10%, NPC1 prom act 1% and SMN2 splice enh -4%.
Screening CCOc1ccc(N=C(/C(C(=O)C(=O)N2CCOCC2)=C(\O)c2ccccc2)c2ccccc2)cc1 returned FLuc counter inconclusive, Luc counter -8%, Rab9 promoter act inconclusive, ELG1 genotoxic inconclusive, NPC1 prom act inconclusive and SMN2 splice enh 13µM*.
CC(C)CCNC(=O)C1CCN(c2nc3ccccc3o2)CC1 was read as FLuc counter -2%, Luc counter -2%, Rab9 promoter act -1%, ELG1 genotoxic -7%, NPC1 prom act 1% and SMN2 splice enh -31%.
